# Keap1-Nrf2 PPI: inhibitors of human Keap1-Nrf2 protein-protein interaction. Q14145. hit rate 0.15% among 340,000. Keap1 Kelch-Nrf2 peptide fluorescence polarization, 1536-well. inhibition, % at 9.4 µM; in the data active means inhibition above about 12%;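 further: human Keap1 Kelch domain with fluorescein labeled Nrf2 9mer peptide probe; 0% = neutral control wells and 100% = peptide positive control; higher means more block of Keap1 binding to Nrf2 peptide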
# Target sequence (Q14145 whole entry, looked up, the tested form may be a part): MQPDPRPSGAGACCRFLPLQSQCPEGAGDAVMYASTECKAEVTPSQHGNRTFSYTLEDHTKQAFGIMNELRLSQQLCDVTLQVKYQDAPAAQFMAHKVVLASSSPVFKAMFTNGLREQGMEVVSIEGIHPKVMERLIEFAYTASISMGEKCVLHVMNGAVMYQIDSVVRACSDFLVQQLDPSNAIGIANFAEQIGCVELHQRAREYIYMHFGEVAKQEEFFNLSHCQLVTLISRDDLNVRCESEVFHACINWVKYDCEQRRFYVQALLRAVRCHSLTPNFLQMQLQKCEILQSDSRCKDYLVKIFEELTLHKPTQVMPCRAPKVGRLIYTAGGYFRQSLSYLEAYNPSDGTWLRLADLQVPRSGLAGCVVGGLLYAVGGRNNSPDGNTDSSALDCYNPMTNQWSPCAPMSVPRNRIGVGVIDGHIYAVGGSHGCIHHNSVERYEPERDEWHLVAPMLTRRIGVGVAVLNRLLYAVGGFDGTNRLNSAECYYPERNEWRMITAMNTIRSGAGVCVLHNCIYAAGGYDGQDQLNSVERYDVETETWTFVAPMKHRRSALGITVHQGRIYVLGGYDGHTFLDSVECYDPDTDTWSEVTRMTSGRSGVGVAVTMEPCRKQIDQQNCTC
# RTF Ca sens act: increases calcium sensitivity of human cardiac regulated thin filaments; IANBD-labeled TnC RTF fluorescence at EC20 calcium; 0% EC20 calcium, 100% full calcium; activation, % at 7.2 µM; P19429+P45379; hit rate 0.24% among 340,000;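 active means activation above the mean over all tested compounds plus 3 SD, cut at about 30% in these data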;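 further: rise in fluorescence read as greater calcium sensitivity of cardiac thin filaments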
# LANA-H2B inh: blocks KSHV LANA binding to histone H2A/H2B | Q9QR71 | cell-free LANA-H2A/H2B peptide, fluorescence polarization | inhibition, % (concentration not given with the values) | hit rate 0.6% among 320,000 | AID 2629; in the data active means inhibition mostly above about 10%, no sharp cut-off; inactive means mostly below about 6.7%
# C-LANA FP: inhibitors of KSHV LANA C-terminal domain DNA binding; MBP-C-LANA/FAM-LBS DNA binding, fluorescence polarization; inhibition, % at 9 µM; hit rate 0.078% among 340,000;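 active means highest replicate inhibition at or above 60% at 9 µM, even if other replicates fall short; inactive means all replicates below 60% inhibition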;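 further: 0% = neutral control wells and 100% = 4 µM acridine orange control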
# RTF Ca sens inh: cardiac RTF calcium desensitization. IANBD-labeled cardiac RTF, Ca2+ fluorescence. inhibition, % at 7.15 µM. hit rate 0.12% among 340,000. AID 493244;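 active means inhibition above the mean inhibition of all tested compounds plus 3 SD, cut at about 17% in these data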;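 further: assay run at fixed EC70 calcium of 1.6 mM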
# Starred values were filed as active, the others as inactive; i = inactive; nt = no result shown; + = active, no number. An excerpt weighted towards active compounds, which were near 1% of everything screened.
SMILES,Keap1-Nrf2 PPI,RTF Ca sens act,LANA-H2B inh,C-LANA FP,RTF Ca sens inh
COc1ccc(/C=C/C(=O)O/N=C(\N)c2ccccn2)cc1OC,-2,9,21*,1,-7
O=C(O)c1ccccc1NS(=O)(=O)c1ccc(NN=Cc2ccc(F)cc2)c([N+](=O)[O-])c1,3,2,-3,1,-2
COc1ccc(CCNCC(O)COc2c(C)cccc2C)cc1OC (stereo not given),-3,1,2,-1,-5
CCc1ccc(CN(C)C(=O)C2CCC(=O)N(CCc3ccc(OC)cc3)C2)nc1 (stereo not given),-1,1,29*,0,-12
Cc1ccc(S(=O)(=O)NCc2ccc(C(=O)NCCN(Cc3ccccc3)C(C)C)cc2)cc1,-2,-2,-5,1,-7
CCN(c1ccccc1)S(=O)(=O)c1ccc(OC)c(NC(=O)CN(C)C)c1,0,-1,94*,0,-7
COc1ccc(S(=O)(=O)N2CCN(C(=O)[C@@H]3CCCN3C(=O)c3cccs3)CC2)cc1,-3,1,nt,1,-1
O=C(COC(=O)c1cc[n+]([O-])cc1)Nc1ccccc1Sc1ccccc1,-8,7,140*,1,-8
COc1cc(/C=C2\CC/C(=C\c3cc(OC)c(OC)c(OC)c3)C2=O)cc(OC)c1OC,-1,2,1,3,-3
Cc1ccc(C(=O)O)cc1[N+](=O)[O-],-1,7,-5,-1,0
COc1ccc(C2(c3ccc(OC)cc3)NC(=O)N(CC(=O)NC3(C#N)CCCC3)C2=O)cc1,0,-3,2,0,-9
CC(=O)c1ccc(OC(=O)COc2ccccc2Cl)cc1,-9,1,-4,2,7
CCn1cc(C(=O)O)c(=O)c2cnc(N3CCN(C(=S)Nc4ccccc4)CC3)nc21,-2,0,3,-1,-9
CC(C)n1cc(/C=C/c2cc[n+](C)cc2)c2ccccc21,-222,344*,nt,-30,-475
CC1=CC2=NC(=O)CC(C)(C(=O)N(CC(=O)NC3CCCC3)c3ccccc3C)N2C=C1 (stereo not given),-2,7,11*,0,2
Cc1cc(C)n2nc[n+](C)c2n1,0,7,19*,2,-3
O=C(CN1C(=O)NC2(CCCc3ccccc32)C1=O)c1ccc(F)cc1 (stereo not given),4,-2,4,0,-4
O=[N+]([O-])c1cccc(N/N=C/c2cccc(O)c2O)c1,2,-3,-1,0,-3
O=C(NC(=S)NCc1ccccc1Cl)c1cccs1,5,-4,-1,0,-2
O=C(COc1ccc(F)cc1Cl)Nc1ccc(S(=O)(=O)Nc2nccs2)cc1,6,-4,0,1,8
Cc1ccc(NC(=O)CN2C(=O)NC3(CCCCC3C)C2=O)cc1S(=O)(=O)N1CCCCC1 (stereo not given),1,6,55*,-1,0
CC(=O)NC(=S)Nc1ccc(NC(=S)NC(=O)/C=C/c2ccco2)cc1,-3,1,-6,1,3
CC(=O)Nc1nc(C)c(-c2nc3ccc([N+](=O)[O-])cc3[nH]2)s1,-3,0,3,3,-10
Cc1ccnc(Cc2ccccc2)n1,-3,3,-4,0,-4
O=C(COC(=O)Cc1cccc(C(F)(F)F)c1)Nc1ccc2c(c1)OCCO2,1,-1,146*,0,1
SMILES,Keap1-Nrf2 PPI,RTF Ca sens act,LANA-H2B inh,C-LANA FP,RTF Ca sens inh
Cc1ccccc1NC(=O)Cc1nc(COC(=O)CCC(=O)c2ccccc2)cs1,8,-2,104*,4,-14
CCOc1ccccc1-c1c2cc(O)c(=O)cc-2oc2cc(O)c(O)cc12,+,+,nt,158*,i
C=CCOn1c(=O)c(-c2ccc(OCC)cc2)[n+]([O-])c2ccccc21,-6,5,-5,-2,-5
Cc1ccc2oc(=O)n(CCCOc3ccccc3C)c2c1,8,-2,-4,1,1
O=S(=O)(NC1CC2CCC1C2)c1ccc2c(c1)OCCO2 (stereo not given),0,-5,20*,1,-4
COc1ccccc1CNC(=O)CSc1ccc(-c2ccccn2)nn1,3,-2,-2,0,-6
COc1ccc(NC(=O)c2cc(F)cc(F)c2)cc1S(=O)(=O)N1CCCCC1,0,-1,18*,-1,0
CCOC(=O)COn1c(-c2cccc(Cl)c2)nc2ccc([N+](=O)[O-])cc21,-4,-2,-10,2,0
O=c1c(/C=N/Nc2ccccc2)c(Sc2nnnn2-c2ccccc2)nc2ccccn12,0,32*,nt,2,-60
Cc1c(C)c2ccc(OCC(=O)N3CCOCC3)c(C)c2oc1=O,-1,3,+,1,1
O=C(O)c1cccc(NS(=O)(=O)c2ccc(Cl)c(C(=O)Nc3cccc([N+](=O)[O-])c3)c2)c1,-1,2,2,1,5
Cn1cc(CN2CCN(c3ccccc3)CC2)c2ccccc21,-1,-7,13*,0,4
O=c1[nH]c(=S)c2[nH]c(=S)n(-c3ccccc3)c2[nH]1,-4,5,nt,nt,-5
COC(=O)C1=C(C)NC(C)=C(C(=O)OC)C1C1CC=CCC1 (stereo not given),2,1,8.1*,-1,-5
CN(C#N)c1nc(N2CCOCC2)nc(N2CCOCC2)n1,-4,0,41*,0,-2
Cc1ccc2c(c1)N(C(C)C(=O)NCc1cccs1)C(=O)CO2 (stereo not given),-1,0,20*,-1,-4
CCN1C(=O)/C(=C/c2ccc(N3CCCC3)cc2)NC1=S,-34,151*,-9,-5,-181
Cc1nnc2n(c1=O)N=C(c1ccc(Cl)cc1)CS2,0,-2,-4,1,0
Clc1ccc(-c2ccnc(-n3cccc3)n2)s1,-7,9,30*,0,-22
COc1ccc(CC(=O)N/N=C/c2ccc(-c3cccc(C(=O)O)c3)o2)cc1OC,-1,1,8.8*,4,3
CSc1ncc(Cl)c(C(=O)Nc2ccccc2[N+](=O)[O-])n1,-3,-2,2,12,-8
CS(=O)(=O)N1CCN(C(=O)c2cc(-c3cccs3)nc3ccccc23)CC1,-8,0,0,0,-2
Cc1ccn2nc(C(=O)OCC(=O)N(CC(C)C)C3CCS(=O)(=O)C3)nc2n1 (stereo not given),0,-6,80*,0,1
CCN(CC)c1ccc(/C=C2\SC(N)=NC2=O)cc1,-15,33*,-7,-5,-45

# High-throughput results as filed in PubChem BioAssay.
